High-throughput results from PubChem.
MCF10A rereplic: induces DNA re-replication in MCF 10a normal breast cells; MCF 10A DNA re-replication, Hoechst nuclear intensity, 48 h; Potency, µM (highest dose often 46.1 µM), for inactives: at the highest dose activity, positive = re-replication, hits mostly activators; AID 624296; 350,000 tested, 2.9% active; also: % of control where 0% means no effect; nearly all actives have a fitted effect of over 50% in size
HT1080 IDH1KD tx: kills HT-1080 cells with IDH1 knockdown; HT-1080 IDH1 knockdown viability, ATP luminescence, 48 h; Potency, µM (doses to about 46.1 µM), for inactives: top-dose activity, negative = toxicity, most hits filed as cytotoxic; 360,000 tested, 2% active;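 also: 0% = DMSO wells and -100% = cell-free medium wells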
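Knockdown cells (IDH1KD HT-1080) received compounds 2 h after plating at 750 cells/well and were kept 48 h at 37 °C in 5% FBS RPMI. A CellTiter-Glo luminescence read gave % activity for curve fitting.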
KB-3-1 cytotox: kills parental KB-3-1 adenocarcinoma cells. Potency, µM (top dose mostly 46.1 µM), actives largely listed as cytotoxic. AID 1347075. 400,000 tested, 1.4% active. KB-3-1 viability, CellTiter-Glo ATP luminescence, 72 h; also: % is scaled to controls: 0 for no effect and ±100 for the full control effect; nearly all actives have a fitted effect of over 60% in size
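Parental KB-3-1 adenocarcinoma cells in phenol-red-free DMEM with 10% FBS were pin-treated with compounds at several concentrations, incubated 72 h at 37 °C, and viability read by CellTiter-Glo luminescence; concentration-effect curves were fitted after normalization.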
HT1080NT lethal: kills 2HG-producing HT-1080-NT fibrosarcoma cells; 360,000 tested, 1.6% active; HT-1080-NT fibrosarcoma viability, CellTiter-Glo ATP luminescence, 48 h; AID 686970; Potency, µM (titrated, usually from 46.1 µM), without a hit: top-dose activity, negative = less viability, actives largely listed as cytotoxic;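 also: NT is the 2HG producing partner of a matched IDH1 knockdown line; 0% = DMSO-treated cells and -100% = media-only wells without cells; nearly all actives have a fitted effect of over 55% in size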
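HT-1080-NT; 750 cells/well; 5% FBS RPMI; 48 h compound, 37 degrees C; CellTiter-Glo luminescence; curve fitting and curve-class assignment.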
KB-V1 cytotox: kills drug-selected multidrug resistant KB-V1 cells; KB-V1 MDR cells viability, CellTiter-Glo, 72 h; 400,000 tested, 3.4% active; Potency, µM (titrated, usually from 46.1 µM), hits mostly cytotoxic; also: % is scaled to controls: 0 for no effect and ±100 for the full control effect; nearly all actives have a fitted effect of over 60% in size
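Drug-selected KB-V1 cells, grown in DMEM lacking phenol red with 10% FBS, receive compound titrations; after three days at 37 degrees C, surviving cell ATP is quantified by CellTiter-Glo luminescence and responses normalized and curve-fitted.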
SW480 rereplic: inducers of DNA re-replication in SW480 colon cancer cells; SW480 DNA re-replication, Hoechst DNA content imaging, 48 h; Potency, µM (doses to about 46.1 µM), without a hit: at the top dose re-replication activation, usual class: activators; 340,000 tested, 1.8% active; AID 624297; also: % of control where 0% means no effect; nearly all actives have a fitted effect of over 55% in size
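Quantitative HTS format with DMSO vehicle controls; 48 hr drug incubation at 37 C, then 40 min Hoechst staining and scanning imager measurement at 405 nm excitation.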
Active calls of the source: *; i = inactive; ? = inconclusive; · = not tested or not shown; ! = not active in a repeat; [ ] = dose if it differs, or a comment. This is a sample that favours compounds with a hit; in the whole collection about 7.9% have one here. Calls follow the shape of the dose curve; as a rule, active = well fitted curve in the direction sought with a large enough effect; inconclusive = small, poorly fitted or top-dose-only effect, or another doubt; inactive = no such curve, though single readings can be large; an effect the other way counts as inactive or inconclusive. Potency is read from the fitted curve at half-maximal effect.

SMILES | MCF10A rereplic | HT1080 IDH1KD tx | KB-3-1 cytotox | HT1080NT lethal | KB-V1 cytotox | SW480 rereplic
COc1ccc(S(=O)(=O)NCC(c2cccnc2)N2CCN(Cc3ccccc3)CC2)cc1 (configuration not stated) | 9.3% | -0.6% | i | -0.9% | i | -0.9%
COc1ccc([C@H]2CC(=O)C=C(c3ccc(OC)nc3)C2)cc1 | -24.2% | -10.3% | i | -1.3% | i | -6.0%
CCCCCc1c(-c2ccc(OC)cc2)ncn1CCc1ccccc1OC | · | 16.4µM* | ? | 20.6µM* | 10.3µM* | ·
O=C(CSc1ccccn1)N/N=C/C=C/c1ccccc1 | 9.7% | -0.8% | i | -9.4% | i | -3.1%
Cc1ccc(S(=O)(=O)N(C)C)cc1NC(=O)c1ccncc1 | 2.0% | 1.8% | i | 17.9% | ? | -65.0%
COc1ccc2nc(NC(=O)c3ccccc3O)sc2c1 | 20.6µM* | -28.0% | ? | ? | i | ?
Cc1cccc(NC(=O)c2ccc(COc3ccc(Cl)cc3Cl)o2)n1 | ? | -1.3% | i | -11.6% | i | 15.1%
COc1cc(OC)nc(Oc2ccccc2C=O)n1 | 16.4µM* | ? | i | ? | i | 2.8%
COc1ccc2c(c1OC)C(=O)OC2[C@H]1c2c(cc3c(c2OC)OCO3)CCN1C (some centres not stated) | 14.3% | · | · | · | · | 6.5%
O=C(N/N=C/c1ccco1)c1cc(-c2ccc3ccccc3c2)n[nH]1 | 7.94µM* | ? | i | ? | i | 23.1µM*
COc1ccc(CCn2c(-n3nc(C)cc3C)nc3c2c(=O)[nH]c(=O)n3C)cc1 | 1.64µM* | ? | i | ? | 1.64µM* | ?
C=CCn1c(SCC(=O)NC)nc2sc3c(c2c1=O)CCC3 | 23.2% | -0.8% | i | -4.1% | 2.06µM* | -3.1%
O=C(NNc1ccccn1)C(=O)NNS(=O)(=O)c1ccc(Cl)cc1 | ? | ? | ? | -21.0% | 18.4µM* | ?
COc1ccc(C2c3cc4c(cc3OC(NNC(N)=O)C2C)OCO4)cc1 (configuration not stated) | ? | 16.4µM* | 6.51µM* | ? | 9.2µM* | ?
CC(O)(c1cccc(F)c1)c1nc(-c2ccccc2)cs1 (configuration not stated) | · | ? | i | ? | i | ·
CC(=O)NC1(C(F)(F)F)C(=O)Nc2c1c(=O)n(C)c(=O)n2C (configuration not stated) | -5.4% | 14.1% | i | 9.6% | i | -4.3%
Cc1ccnc(N2C3CCC2CC(O)(c2ccccc2)C3)n1 (configuration not stated) | -19.2%[9.22 µM] | 2.1% | i | 4.5% | i | 9.0%
CC(Oc1ccc(Cl)cc1Cl)C(=O)NCCCn1ccnc1 (configuration not stated) | 16.4µM* | 11.5% | i | 7.4% | i | -6.4%
Cc1cc(C)c(NC(=O)CN2C(=O)C3(SCC(=O)N3c3ccc(F)cc3)c3ccccc32)c(C)c1 (configuration not stated) | · | · | i | · | 14.6µM* | ·
C=CCN1C(c2cccc(C(F)(F)F)c2)=CS/C1=C(\C#N)c1nnc(N2CCOCC2)n1-c1ccccc1 | · | -12.0% | i | -2.5% | i | ·
N#Cc1cn(Cc2cccc(Cl)c2)c2ccccc12 | ? | -14.8% | i | -5.4% | i | 6.1%
C(=C\c1ccccc1)/CSc1nnc(-c2ccncc2)n1Cc1ccco1 | 2.0% | -1.3% | i | -0.4% | i | 3.1%
COc1cccc(CNc2nc3cc(-c4cccc(Cl)c4)sc3c(=O)n2C)c1 | · | 4.7% | i | -3.0% | i | ·
O=C(NCC1CCCO1)c1cc2c([nH]c3ccccc32)c(-c2cccc(Cl)c2)n1 (configuration not stated) | ? | -25.2% | ? | -25.1% | ? | 20.6µM*
CCN(C(=O)c1cc(Cl)ccc1Cl)C1CCS(=O)(=O)C1 (configuration not stated) | 11.7% | 4.0% | i | 5.1% | 18.4µM* | -23.4%
SMILES | MCF10A rereplic | HT1080 IDH1KD tx | KB-3-1 cytotox | HT1080NT lethal | KB-V1 cytotox | SW480 rereplic
COc1ccc(C2=NN(c3ccccc3)C(c3ccc(OC)c(OC)c3)C2)cc1 (configuration not stated) | ? | -16.1% | ? | 2.4% | i | 14.6µM*
O=C1c2cccnc2-c2ncccc21 | -6.1% | 11.4% | i | 19.0% | i | -5.3%
O=C(CNC(=O)c1ccccc1)OCN1C(=O)c2ccccc2C1=O | 0.1% | 2.8% | ? | 5.7% | ? | 0.7%
Cc1nc(SCC(=O)NCC2CCCO2)c2cc(-c3ccccc3)sc2n1 (configuration not stated) | 20.6µM* | -27.0% | ? | ? | ? | -2.7%
CC(C)[C@H](NC(=O)c1ccccc1Cl)C(=O)OCc1cc([N+](=O)[O-])cc2c1OCOC2 | 12.5% | -0.2% | i | -3.8% | 20.6µM* | -2.4%
O=C1c2oc3ccc(F)cc3c(=O)c2C(c2ccccc2)N1CC1CCCO1 (configuration not stated) | -6.0% | 2.9% | i | 12.4% | 8.2µM* | -6.0%
O=C(Nc1ccc(Cl)c(Cl)c1)Nc1ccon1 | 11.6µM* | -9.5% | 11.6µM* | -24.3% | 7.31µM* | 10.3µM*
COc1ccc2c(c1)/C(=C/c1cc(OC)c(OC)c(OC)c1)C(=O)N2 | ? | 5.8µM* | 2.31µM* | 5.8µM* | ? | 2.59µM*
Cc1c(Cl)ccc2c(C(O)CBr)cc(-c3ccccc3)nc12 (configuration not stated) | 20.6µM* | ? | i | ? | i | ?
CCOc1ccc(NS(=O)(=O)CC23CCC(CC2=O)C3(C)C)cc1 (configuration not stated) | 13.4% | 0.1% | i | 2.0% | 18.4µM* | -9.8%
C/C(CCc1ccco1)=N/NC(=O)CCC(=O)Nc1cccc(Cl)c1 | -1.3% | 0.5% | i | -6.8% | ? | -5.3%
O=C(Cn1c(O)c(/C=C2\C=Nc3ccccc32)sc1=O)Nc1ccc2c(c1)OCO2 | -5.8% | -17.8% | i | ? | i | -0.3%
COc1ccc(/C=C2\SC(=S)N(CCC(=O)N3CCOCC3)C2=O)cc1 | 10.3% | 15.2% | i | 3.5% | i | -2.5%
CCCCn1c(=N)n(CC(O)COc2ccccc2)c2ccccc21 (configuration not stated) | 1.2% | ? | ? | ? | 20.6µM* | ?
c1ccc(-c2ncc(-c3ccn[nH]3)s2)cc1 | 4.8% | 13.5% | i | 1.4% | ? | -0.3%
